In PubChem BioAssay AID624267 (The Scripps Research Institute Molecular Screening Center, 2012):
The whole screen tested about 360,000 compounds, of which about 1,400 (0.39%) were called active. The entries come from a sample that favours actives as a whole. Values without a mark were called inactive. No stated cut-off is given here; in the data, active means inhibition above about 21%; inactive means the rest.

These molecules were tested against Receptor-interacting serine/threonine-protein kinase 2 (Homo sapiens) (UniProt O43353) (assay: inhibitors of RIPK2 association with NOD2 – fluorescence, CHO cells, BLA complementation, primary screen (AID 624267;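 further: 0% = vehicle only and 100% = reference blocker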)). Conditions: CHO BLA complementation NOD2-RIPK2, CCF4 ratio; at 4.98 µM; hits give high values.
Sequence of Receptor-interacting serine/threonine-protein kinase 2 (Homo sapiens) (O43353 whole entry, looked up): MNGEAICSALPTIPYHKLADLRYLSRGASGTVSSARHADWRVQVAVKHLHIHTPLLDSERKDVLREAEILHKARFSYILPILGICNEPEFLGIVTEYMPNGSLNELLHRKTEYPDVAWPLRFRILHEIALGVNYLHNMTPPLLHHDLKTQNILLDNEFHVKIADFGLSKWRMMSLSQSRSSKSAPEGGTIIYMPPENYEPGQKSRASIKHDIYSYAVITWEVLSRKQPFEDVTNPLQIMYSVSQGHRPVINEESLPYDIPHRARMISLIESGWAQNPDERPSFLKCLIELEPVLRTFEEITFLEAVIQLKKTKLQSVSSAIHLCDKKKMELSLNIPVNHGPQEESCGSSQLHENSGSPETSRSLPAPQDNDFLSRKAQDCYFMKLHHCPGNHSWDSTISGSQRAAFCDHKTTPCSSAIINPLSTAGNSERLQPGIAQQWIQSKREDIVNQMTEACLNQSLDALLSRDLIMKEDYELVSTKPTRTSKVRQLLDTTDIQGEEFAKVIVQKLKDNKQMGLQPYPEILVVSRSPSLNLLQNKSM
With `O=C(CCC(=O)N1CCCC1)Nc1ccc([N+](=O)[O-])cc1` the inhibition was -7.75%.
In the case of `Nc1ncnc2c1ncn2[C@@H]1O[C@H](C(=O)NS(=O)(=O)c2c(Cl)nc3sccn23)[C@@H](O)[C@H]1O`, the inhibition is reported as -5.91%.
Work on `Cc1ccc(C(=O)Nc2c(-c3ccccc3)[nH][nH]c2=O)cc1` yielded an inhibition of -2.83%.
`COCCCNC(=S)N1CCCC(c2nc3cc(C)c(C)cc3[nH]2)C1` (centres undefined) was tested, and the inhibition was -3.68%.
For `COc1ccc(NC(=O)C(c2ccncc2)n2c(=O)c(-c3cc4ccccc4[nH]3)nc3ccccc32)cc1` (centres undefined), the inhibition was 37.2% (active).
`CCCCC(CC(C)O)c1n[nH]c(=S)n1-c1ccccc1` (centres undefined) gave an inhibition of -17.4%.
`COc1ccc2ccccc2c1CNCc1ccccn1` showed an inhibition of -4.61%.
Work on `CC(=O)c1cc(C#N)c(N2CC(C)OC(C)C2)nc1C` (centres undefined) yielded an inhibition of 0.19%.
Molecule `O=C(CN1CCc2cc3c(cc2C1)OCCCO3)Nc1ccccc1` has an inhibition of -9.22%.
`Cc1ccccc1CNC(=O)CCC(=O)N1Cc2ccccc2Oc2ncccc21` was tested, and the inhibition was -3.11%.
Molecule `COc1ccccc1C(=O)NC(CCSC)C(=O)N1CCN(C/C=C/c2ccccc2)CC1` (centres undefined) has an inhibition of 0.75%.
For `O=[N+]([O-])c1ccc(N/N=C/c2ccccc2)cc1`, the inhibition was 24.8% (active).
With `COc1ccc(CNC(=O)CN2CCC(n3nnc4cc(F)ccc43)CC2)cc1` the inhibition was -4.66%.
`O[C@H]1C[C@H](c2ccc(Cl)cc2)N(Cc2cccs2)C[C@@H]1n1cc(C2CC2)nn1` was tested, and the inhibition was 21.6% (active).
Work on `O=C(Cn1nc(C(=O)O)c2ccccc2c1=O)Nc1ccc(F)cc1` yielded an inhibition of -5.34%.
`O=C(CNS(=O)(=O)c1ccc2ccccc2c1)Nc1ccc(F)c(F)c1F` was tested, and the inhibition was -7.54%.
`O=C(NN1C(=O)C2C3C=CC(O3)C2C1=O)c1ccncc1` (centres undefined) showed an inhibition of -1.04%.
Molecule `CC1(C)NC(=O)N(CC(=O)Nc2ccc(-c3ccccc3)cc2)C1=O` has an inhibition of 4.81%.
Molecule `C=CCn1cc(-c2cccc(C(F)(F)F)c2)cc(C#N)c1=O` has an inhibition of 0.01%.
Molecule `OC(CN=c1sc2ccccc2n1CC(O)COc1ccccc1)COc1ccccc1` (centres undefined) has an inhibition of -11.1%.
In the case of `Nc1cccc2c1C(=O)N(Cc1nnc(-c3ccccc3Br)o1)C2=O`, the inhibition is reported as 27.5% (active).
`O=S(=O)(c1ccccc1)N(Cc1cccc(F)c1)c1ccccc1` gave an inhibition of -10.2%.
`CC(C)Oc1ccc(C2NC(=O)NC2=O)cc1` (centres undefined) was tested, and the inhibition was -8.11%.
`COc1ccc(C(C)=O)cc1CN1C(=O)NC2(CCCCC2C)C1=O` (centres undefined) was tested, and the inhibition was -6.26%.
`CCOC(=O)C1=C(C)N(C[C@@H]2CC[C@@H](Cc3ccc(-c4ccccc4)cc3)O2)C(=O)NC1c1ccc([N+](=O)[O-])cc1` (some centres undefined) was tested, and the inhibition was 22.2% (active).
With `O=[N+]([O-])c1c(NCCO)cc(Sc2nc3ccccc3s2)c2nonc12` the inhibition was 86.9% (active).
For `O=C(CNC(=O)OCc1ccccc1)Oc1cc2oc(=O)cc(-c3ccccc3)c2cc1Cl`, the inhibition was 52.2% (active).
Molecule `Cc1cc(NS(=O)(=O)c2ccc(NC(=S)NC(=O)c3ccc(F)cc3Cl)cc2)no1` has an inhibition of -13%.
Molecule `Cc1ccc(NC(=O)CCCNC(=O)c2ccc(Cl)cc2)cc1S(=O)(=O)N1CCOCC1` has an inhibition of -6.45%.
In the case of `Cc1cc2oc3ccc(NCCC4CCCN4C)cc3c(=O)c2cc1C` (centres undefined), the inhibition is reported as 41.2% (active).
Molecule `Cc1ccnc(NS(=O)(=O)c2ccc(NC(=O)c3oc4ccccc4c3C)cc2)n1` has an inhibition of 7.08%.
`Cc1c(-c2ccccc2)cn2c1-c1ccc(C)n1CC2` gave an inhibition of -12.5%.
With `Cc1cc(C)n(CC(O)COc2ccc(C(C)(C)C)cc2)n1` (centres undefined) the inhibition was -8.7%.
`Cc1ccc(NS(=O)(=O)c2ccc(C(=O)NCCCN3CCOCC3)cc2)cc1` was tested, and the inhibition was -3.35%.
With `O=C1C(Cl)=C(Oc2ccccc2)C(=O)c2ccccc21` the inhibition was 71.7% (active).
With `O=C(/C=C/c1ccc(N2CCOCC2)cc1)c1ccccc1` the inhibition was 30.6% (active).
`CCOc1ccc(S(=O)(=O)N2CCN(C(=O)c3oc4ccccc4c3C)CC2)cc1` gave an inhibition of -8.52%.
In the case of `O=C(Oc1ccccc1Cl)c1ccc(N2CCOCC2)c([N+](=O)[O-])c1`, the inhibition is reported as 1.05%.
For `N#Cc1cc([N+](=O)[O-])ccc1NCC1CCCO1` (centres undefined), the inhibition was -32.9%.
With `CCOc1ccccc1NC(=O)CCS(=O)(=O)c1cccc2nsnc12` the inhibition was 5.35%.
`N#CCCN(C(=O)COC(=O)c1ccc(S(=O)(=O)N2CCCCCC2)cc1)c1ccccc1` was tested, and the inhibition was -9.9%.
In the case of `Cc1cccc(OC(C)C(=O)N2CCc3ccccc3C2)c1` (centres undefined), the inhibition is reported as -10.7%.
For `O=C(/C=C(O)/C=C/c1ccc(O)cc1)/C=C/c1ccc(O)cc1`, the inhibition was 56.9% (active).
`COc1ccc(-c2nc3n(c2Br)CCC3)cc1` was tested, and the inhibition was -7.99%.
In the case of `COCCCNC(=O)CN1CCN(Cc2ccccc2Cl)C1=O`, the inhibition is reported as 5.43%.
`CCC(CC)COC(=O)C1=C(C)NC(=O)NC1c1ccc([N+](=O)[O-])cc1` (centres undefined) showed an inhibition of 7.52%.
With `Cn1c(Cc2cccc3ccccc23)nnc1SCC(=O)N1CCN(c2cccc(Cl)c2)CC1` the inhibition was 2.05%.
Work on `CN1CCN(/N=C/c2ccc(C#N)cc2)CC1` yielded an inhibition of -13.1%.
`O=C1C(C=NCC2CCCO2)=C(O)c2ccccc21` (centres undefined) gave an inhibition of -5.23%.
With `COc1ccccc1CSc1ncc(-c2ccc([N+](=O)[O-])cc2)[nH]1` the inhibition was 29.2% (active).
`CC(=O)Nc1ccc(CNc2nc(NCCN(C)C)nc3cc(-c4ccccc4)sc23)cc1` showed an inhibition of 11.1%.
For `COc1ccc(CCNC(=O)CCc2cn(C)c3ccccc23)c(OC)c1`, the inhibition was 3.29%.
`C/C(CC(C)C)=N\Oc1nc(C)cc(C)n1` showed an inhibition of -7.31%.
`O=C(CN1C(=O)NC2(CCCCCC2)C1=O)NCc1cccs1` was tested, and the inhibition was 5.08%.
Molecule `COc1cc(/C=N/NC(=O)Nc2ccccc2)ccc1OCCOc1ccccc1C` has an inhibition of 9.59%.
With `CCOc1ccc(S(=O)(=O)NCc2ccc3c(c2)OCO3)cc1C` the inhibition was -3.55%.
With `COCCCN(C(=S)Nc1c(C)cc(C)cc1C)C(C)c1ccncc1` (centres undefined) the inhibition was -3.93%.
For `COc1ccc2c(c1OC)C(=O)OC2Nc1nc(-c2ccccc2)cs1` (centres undefined), the inhibition was 21.7% (active).
`Cc1ccc(N(C(=O)c2sc(C)nc2C)C(C(=O)NC(C)(C)C)c2ccncc2)cc1` (centres undefined) showed an inhibition of -19.7%.
